From article PMC5540273 (PLoS ONE, 2017)

tested on: BMPR2; conditions: concentration: 1 μM, replicates: in singlicate; n = 1
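Note: KINOMEscan kinase panel screen.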

Structure (SMILES) | %Inh
COc1cc(Nc2nccc(N3CCC(NS(=O)(=O)c4ccc(NC(C)=O)cc4)CC3)n2)cc(OC)c1OC [GSK1379825] | 0%
Cc1cc(-c2ccnc(Nc3cccc(C#N)c3)n2)cc(C)c1O [GSK1440913] | 16%
Cc1ccc(C)c(NC(=O)Nc2ccc(C)c(-c3ccc(C(=O)Nc4ccncc4)cc3)c2)c1 [GSK1398473] | 0%
CN(C)CCNS(=O)(=O)c1ccc(-c2ccnc3[nH]ccc23)cc1 [GSK977620] | 0%
O=C(Nc1n[nH]c2nc(-c3cccc(O)c3)ccc12)C1CC1 [SB-711805] | 34%
COc1cccc(C2=C(Nc3cccc(O)c3)C(=O)NC2=O)c1 [SB-390771] | 36%
CSc1ccc(NC2=C(c3ccc(Cl)cc3)C(=O)NC2=O)cc1 [SB-317658] | 0%
Cc1ccc(O)cc1Nc1ccnc2cc(-c3ccc(CN4CCCCC4)o3)ccc12 [GW557777] | 0%
Fc1cc(Cl)ccc1Nc1ccnc2cc(-c3ccc(CN4CCOCC4)o3)ccc12 [GW560109] | 0%
COC(=O)Nc1nc2ccc(Oc3ccc(NC(=O)Nc4cc(C(F)(F)F)ccc4F)cc3)cc2[nH]1.Cl [GW654607] | 0%
CN(c1ccc(NC(=O)N2CCN(CCCN3CCOCC3)CC2)cc1)c1ccnc(Nc2ccc(CS(C)(=O)=O)cc2)n1.Cl [GW830899] | 0%
CCn1c(-c2nonc2N)nc2c(-c3ccccc3)ncc(OCCCN)c21.O=C(O)C(F)(F)F.O=C(O)C(F)(F)F [GSK260205] | 2%
COc1cc(Nc2nccc(N3CCC(NC(=O)Nc4ccc5c(c4)OCO5)C3)n2)cc(OC)c1OC (stereo not shown) [GSK1379766] | 30%
Cc1ccc(NC(=O)c2ccnc(N3CCCCC3)c2)cc1-c1ccc(C(=O)NCC2CC2)cc1 [GW775610] | 0%
COC(=O)Nc1nc2ccc(Oc3ccc(CC(=O)Nc4cc(C(F)(F)F)ccc4F)cc3)cc2[nH]1 [GW680903] | 1%
COc1ccc(NC(=O)c2ccoc2)cc1-c1ccc(C(=O)NCC2CC2)cc1 [GW810437] | 46%
Cc1cccc(Nc2nc(NCCN)ncc2C(N)=O)c1 [GSK1292139] | 70%
Cl.N#CCc1ccc(Nc2nccc(Nc3ccc(Oc4ccccc4)cc3)n2)cc1 [GW639905] | 0%
Fc1cc(Cl)ccc1Nc1ccnc2cc(-c3ccc(CN4CCSCC4)o3)ccc12 [GW560106] | 5%

Structure (SMILES) | %Inh
NCCC(NC(=O)c1cc(Br)c(-c2ccnc3[nH]ccc23)s1)c1ccccc1.O=C(O)C(F)(F)F.O=C(O)C(F)(F)F (stereo not shown) [GSK1307810] | 52%
O=C(O)C(F)(F)F.O=c1[nH]ccc2nc(N[C@@H]3CCNC3)nc(Nc3ccc4c(c3)S(=O)(=O)CC4)c12 [GSK2181306] | 99.5%
Cc1ccccc1CC(=O)N1CCc2cc(-c3cn(C)c4ncnc(N)c34)ccc21 [GSK2603346] | 0%
CCNC(=O)/C=C/c1n[nH]c2cc(Sc3ccccc3C(=O)NC)ccc12 | 1%
Nc1ncc(-c2ccc3nccc(-c4ccncc4)c3c2)cc1S(=O)(=O)N1CCCCC1 [GSK1693850] | 0%
CS(=O)(=O)c1cccc(CNc2nc(Nc3ccc4c(c3)CCC(=O)N4)ncc2C(F)(F)F)c1 | 39%
COc1ccc(C)c(Nc2ccnc(Nc3ccc(-c4cnc[nH]4)cc3)n2)c1.Cl [GW784041] | 0%
O=C(O)C(F)(F)F.O=c1[nH]ccc2nc(N[C@@H]3CCNC3)nc(Nc3cc(Cl)cc(Cl)c3)c12 [GSK2188764] | 70%
Cl.Cl.NC(CNC(=O)c1cc(Br)c(-c2ccnc3[nH]ccc23)s1)c1ccccc1 (stereo not shown) [GSK1322949] | 58%
COC(=O)Nc1nc2cc(Oc3ccc(NC(=O)Nc4cccc(SC)c4)cc3)ccc2[nH]1.Cl [GW697999] | 4%
CCOc1nccc(-c2c(-c3ccc(F)cc3)ncn2C2CCNCC2)n1 [SB-249175] | 26%
Cl.Cl.NCC(NC(=O)c1cc(-c2cccnc2)c(-c2ccnc3[nH]ccc23)s1)c1ccccc1 (stereo not shown) [GSK1323434] | 5%
Nc1ncnc2scc(-c3ccc(NC(=O)Cc4cc(F)ccc4F)cc3)c12.O=C(O)C(F)(F)F [SB-731254-M] | 0%
Cn1cc(-c2ccc3c(c2)CCN3C(=O)Cc2cc(F)cc(C(F)(F)F)c2)c2c(N)ncnc21 [GSK2635225] | 0%
COc1cccc2c(-c3ccncc3)c(-c3ccc(F)cc3)nn12 [GW468513] | 7%
COc1cccc(NC(=O)NCCNc2ccnc(Nc3ccc(F)cc3)n2)c1 [GSK1379879] | 5%
Cn1cc(-c2ccc3c(c2)CCN3C(=O)Cc2cc(F)cc(F)c2F)c2c(N)ncnc21 [GSK2634140] | 0%
CN(C)CCOc1ccc(-c2cc(-c3ccc(Cl)c(O)c3)c(-c3ccncc3)[nH]2)cc1.Cl.Cl [SB-684387] | 10%
